Data as given in PubChem BioAssay (NCATS).
Records with an inconclusive call do not appear. Calls of active or inactive are those of the source. Calls come from the whole dose curve; as a rule, active = well fitted cell-killing curve with a large enough effect; inconclusive = small, poorly fitted or top-dose-only effect, or effect the other way; inactive = flat fitted curve, though single readings scatter.

Columns and labels:
Assay in all cases: Primary qHTS to identify gynecologic anti-cancer compounds using libraries of approved drugs and bioactive compounds (AID 1345084); note: nearly all actives have a fitted effect of over 55% in size
Conditions in all cases: Gynecologic cancer cell panel viability, ATPlite luminescence, 48 h; series mostly up to 57.5 µM
OV90 = system: OV90
In short: (§1)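 Cytotoxicity screen measuring ATP content by luciferase luminescence. Each compound is applied at five concentrations for 48 h at 37 C with 5% CO2.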

PA-1 = system: PA-1
In short: as §1

Tov-21-G = system: Tov-21-G
In short: as §1

Tov112D = system: Tov112D
In short: as §1
% is set by controls: 0 for no effect and ±100 for the full control effect.

Cc1ccc2[nH]c(=O)c(C3=NN(C(=O)CCC(=O)O)C(c4ccc(Br)cc4)C3)c(-c3ccccc3)c2c1 (stereo unspecified)
inactive: Potency (OV90) | Potency (PA-1) | Potency (Tov-21-G) | Potency (Tov112D)

CC1=CC(=O)CC(C)(C)[C@@]1(O)/C=C/C(C)O[C@@H]1O[C@H](CO)[C@@H](O)[C@H](O)[C@H]1O (stereo partly specified)
inactive: Potency (OV90) | Potency (PA-1) | Potency (Tov-21-G) | Potency (Tov112D)

COc1cc(Nc2ccc([N+](=O)[O-])cc2C(=O)O)cc2ccccc12
inactive: Potency (OV90) | Potency (PA-1) | Potency (Tov-21-G) | Potency (Tov112D)

Cc1ncc(Cl)cc1NCc1ccc(C(=O)NC(CC2CCCC2)C(=O)NC2CC2)s1 (stereo unspecified)
inactive: Potency (OV90) | Potency (PA-1) | Potency (Tov-21-G) | Potency (Tov112D)

O=[N+]([O-])c1cc(Cl)ccc1S(=O)(=O)N1CCN(Cc2ccccc2)CC1
inactive: Potency (OV90) | Potency (PA-1) | Potency (Tov-21-G) | Potency (Tov112D)

CC(=O)NC(Cc1c[nH]c2ccccc(=O)c12)C(=O)O (stereo unspecified)
inactive: Potency (OV90) | Potency (PA-1) | Potency (Tov-21-G) | Potency (Tov112D)

COc1cc(C2CC(=O)Nc3c2cc(Br)c2ccccc32)cc(OC)c1OC (stereo unspecified)
inactive: Potency (OV90) | Potency (PA-1) | Potency (Tov-21-G) | Potency (Tov112D)

COC(=O)C1=CO[C@@H](O[C@@H]2O[C@H](CO)[C@@H](O)[C@H](O)[C@H]2O)[C@H]2[C@@H]1[C@H](O)C[C@]2(C)O
inactive: Potency (OV90) | Potency (PA-1) | Potency (Tov-21-G) | Potency (Tov112D)

C/C=C(/C)C(=O)OC1C(OC(C)=O)C23C(O)OC4(CCC5C6(C)CCC(OC7OC(C(=O)O)C(O)C(OC8OC(CO)C(O)C(O)C8OC8OC(C)C(O)C(O)C8OC8OCC(O)C(O)C8O)C7OC7OC(CO)C(O)C(O)C7O)C(C)(C)C6CCC5(C)C4(C)CC2OC(C)=O)C3CC1(C)C (stereo unspecified)
inactive: activity change, negative = cytotoxicity (OV90) 3.74% [at 6.55 µM] | activity change, negative = cytotoxicity (PA-1) -0.0173% [at 6.55 µM] | activity change, negative = cytotoxicity (Tov-21-G) -4.78% [at 6.55 µM] | activity change, negative = cytotoxicity (Tov112D) 1.18% [at 6.55 µM]
